Screens deposited in PubChem by National Center for Advancing Translational Sciences (NCATS).
The sample as a whole holds a higher share of hits than the screen did.
Pf Dd2 growth: blocks in vitro growth of P. falciparum Dd2. Potency, µM (top dose mostly 28.9 µM), most hits filed as inhibitors. P. falciparum Dd2 growth, SYBR Green, 72 h. 120,000 compounds, 4.3% hits; active means well fitted inhibition curve with a large enough effect; further: nearly all actives have a fitted effect of over 65% in size
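Readout: SYBR Green fluorescence, 485 nm excitation, 535 nm emission, after ~16 h lysis at 37C. Before that, Dd2-infected red cells (2.5% hematocrit) grew 72 h with compound, 29 uM top final concentration.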
Numbers stand for hits; - = inactive; [ ] = dose if it differs, or a comment.

SMILES	Pf Dd2 growth
O=C1[C@@H]2CSC(c3ccc(C(F)(F)F)cc3)N2C(=O)N1c1ccccc1 (stereo partly drawn)	-
CCN1C(=O)c2ccccc2Sc2ccc(NC(=O)N3CCN(c4cc(C)ccc4C)CC3)cc21	-
Cc1csc(NC(=O)c2nc3c(o2)CCN(CC2CC2)CC3)n1	-
O=C(NCC1Cn2cccc2CN1Cc1ccccc1)c1n[nH]c2ccccc12 (stereo not drawn)	13µM
CNCc1cccc(F)c1	-
Cc1cccc(CSc2nc3cccnc3n2Cc2ccc(C(=O)NCc3cccs3)cc2)c1	-
Cc1ncccc1OCC1CN(Cc2cccc(C(F)(F)F)c2)C(=O)c2c(ccnc2-c2ccc(OCC(=O)O)cc2)O1 (stereo not drawn)	-
Cc1ccc(NC(=O)CSc2nc3ccccc3nc2Cc2ccccc2F)cc1F	-
COc1cc(OC)c(NC(=O)C2CCN(S(=O)(=O)c3c(C)noc3/C=C/c3c(C)cc(C)cc3C)CC2)cc1Cl	-
COc1ccc(NC(=O)CC2Nc3ccccc3NC2=O)cc1 (stereo not drawn)	-
CCOc1ccc2c(n1)CCN(C(=O)c1cccc(OC)c1)C2	-
O=C([C@@H]1C[C@H](Oc2cccnc2)CN1S(=O)(=O)c1cccs1)N1CCCC1	-
CCn1nccc1C(=O)Nc1cccc(-c2nnc3n2CCCC3)c1	8.9µM
O=C(Nc1ccc2nnc(-c3ccc(C(=O)N4CCSCC4)cc3)n2c1)C1CCC1	2.2µM
COC[C@H]1NC(=O)CC[C@H]1C(=O)NCCCN1CCc2ccccc2C1	-
CCCn1cc(S(=O)(=O)c2ccccc2)c(=O)c2cc(F)c(N3CCCC3)cc21	-
CCOc1ccc(-c2noc(CSc3nnc(Cc4ccccc4)n3-c3cccc(C)c3)n2)cc1	10µM
CC(C)CCN1CCC(O)(c2csc(CN3CC[C@@H](O)C3)n2)CC1	-
CCc1nnc(NC(=O)CSc2nc3c([nH]c4ccccc43)c(=O)n2-c2cc(C)cc(C)c2)s1	-
CN(C)c1nc2c(c(=O)[nH]1)CCN(Cc1ccccc1F)CC2	-[5.79 µM]
COc1ccc(-c2cc3nc4c(c(=O)n3[nH]2)CN(S(=O)(=O)c2cccs2)CC4)cc1	-[5.79 µM]
Cc1ccc(-c2nnc(C3CN(C(=O)c4cccc(F)c4)CC34CCOCC4)o2)cc1 (stereo not drawn)	3.98µM
Oc1ccc(Cl)cc1Nc1nc2ccccc2n2cnnc12	-
COCCN1C[C@@H]2CN(C(=O)c3cnc[nH]c3=O)C[C@]2(C(=O)O)C1	-
CC(=O)N1CCCc2ccc(NS(=O)(=O)c3cccc(Cl)c3)cc21	-
SMILES	Pf Dd2 growth
CCOc1ccc(-c2nc(SCC(=O)Nc3ccc4c(c3)OCCO4)c(-c3ccc(F)cc3)[nH]2)cc1	-
COCCCNC(=O)CCc1ccc2c(c1)CN(C(=O)NC(C)C)CCO2	-
COc1cccc([C@@H]2CCN(Cc3[nH]c4ccccc4c3C)C[C@H]2O)c1	0.891µM
CCn1cc(C(=O)NCc2ccc(C)cc2)c(=O)c2cc(S(=O)(=O)N3CCC(C)CC3)ccc21	-
CNCc1ccccc1OC(F)(F)F	-
Cc1ccc(NC(=O)Cn2c(CCC(=O)O)ccc2-c2cccs2)cc1	-
CN(Cc1ccccc1)C(=O)C[C@@H]1CCNC[C@@H]1Cc1cc(CSc2ccccc2)on1	10µM
CCNC(=O)N[C@H]1CC[C@]2(C)CC[C@@H]([C@H](C)C(=O)NCc3ccc(F)cc3)[C@H](O)[C@H]2[C@@H]1C	-
CCOCCn1c(=O)[nH]c2cc(C(=O)NCc3csc(CC)n3)ccc21	-
c1cncc(-c2ccnc(NCCCn3nccc3C3CC3)n2)c1	-
Cn1ccc2c(C(=O)NCc3cccnc3)nc(-c3ccc(CO)cc3)cc21	-
O=C(CSCc1ccc(F)cc1)N1CCc2c([nH]c3ccccc23)C1c1ccc(Cl)cc1 (stereo not drawn)	-
Cc1ccc(C(=O)N2CCC3(CC2)NC(=O)N(Cc2ccccc2)C3=O)cc1F	-
COc1ccc(CNC(=O)N2CCCC(Cc3nncn3C(C)C)C2)cc1 (stereo not drawn)	-
COCCc1nn2c(=O)cc(COC(=O)C(c3ccccc3)c3ccccc3)nc2s1	1.26µM
CCOc1ccccc1-c1nc(SCC(=O)c2ccc(OC)c(Br)c2)n[nH]1	-
COc1ccccc1NC(=O)N(Cc1ccc2c(c1)OCO2)C1CCN(Cc2ccccc2)CC1	11.2µM
COc1ccc(OC2CN(Cc3ccc(F)cc3)C2)cc1	-
CC(=O)N1CCC2(CC1)OC(=O)N(Cc1ccccc1F)C2(C)c1ccccc1 (stereo not drawn)	-
COC(=O)Cc1c(C)c2ccc3c(c2oc1=O)CN(Cc1ccccc1OC)CO3	13µM
COc1ccc(N2CCN(C(=O)c3ccc4nc(N5CCC(C)CC5)sc4c3)CC2)cc1	-
CCn1cc(-c2ccccc2)cc1C(=O)NCc1ccncc1	-
